Results on nine compounds are retold here after PubChem BioAssay (EPA / NIEHS).

SMILES strings stand for the structures. Results filed as inconclusive are left out. Active and inactive are the calls of the source. Rule for the calls, unless noted: active = hit-call score of the fitted dose curve at least 0.9, where 1 is the maximum; inactive = score below 0.9.

Test [1] concerns the target Oxysterols receptor LXR-beta (Homo sapiens) (UniProt P55055). Description: ATG_LXRb_TRANS: Attagene TRANS-FACTORIAL HepG2 Assay for human Liver X Receptor beta (LXRb) (AID 2282981; active = hit-call score of the fitted dose curve at least 0.9, where 1 is the maximum). The note with it: HepG2 Attagene TRANS GAL4-LXRb reporter, mRNA. In a few lines: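 Liver-derived HepG2 cells transfected with Gal4-responsive reporters were dosed for 24 h. Activation was scored as rise in reporter mRNA, by RT-PCR and capillary electrophoresis, above DMSO baseline.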

The target in test [2] is Nuclear receptor subfamily 4 group A member 2 (Homo sapiens) (UniProt P43354). Description: ATG_NURR1_TRANS: Attagene TRANS-FACTORIAL HepG2 Assay for human Nuclear Receptor Related Protein 1 (NURR1) (AID 2282985; active = hit-call score of the fitted dose curve at least 0.9, where 1 is the maximum). The note with it: HepG2 Attagene TRANS reporter, mRNA readout. In a few lines: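 Chimeric NR-Gal4 proteins were expressed in human HepG2 cells bearing GAL4-UAS reporter units, and induced reporter mRNA was quantified 24 h post-dosing by RT-PCR and capillary electrophoresis.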
Sequence of Nuclear receptor subfamily 4 group A member 2 (Homo sapiens) (P43354 whole entry, looked up, the tested form may be a part): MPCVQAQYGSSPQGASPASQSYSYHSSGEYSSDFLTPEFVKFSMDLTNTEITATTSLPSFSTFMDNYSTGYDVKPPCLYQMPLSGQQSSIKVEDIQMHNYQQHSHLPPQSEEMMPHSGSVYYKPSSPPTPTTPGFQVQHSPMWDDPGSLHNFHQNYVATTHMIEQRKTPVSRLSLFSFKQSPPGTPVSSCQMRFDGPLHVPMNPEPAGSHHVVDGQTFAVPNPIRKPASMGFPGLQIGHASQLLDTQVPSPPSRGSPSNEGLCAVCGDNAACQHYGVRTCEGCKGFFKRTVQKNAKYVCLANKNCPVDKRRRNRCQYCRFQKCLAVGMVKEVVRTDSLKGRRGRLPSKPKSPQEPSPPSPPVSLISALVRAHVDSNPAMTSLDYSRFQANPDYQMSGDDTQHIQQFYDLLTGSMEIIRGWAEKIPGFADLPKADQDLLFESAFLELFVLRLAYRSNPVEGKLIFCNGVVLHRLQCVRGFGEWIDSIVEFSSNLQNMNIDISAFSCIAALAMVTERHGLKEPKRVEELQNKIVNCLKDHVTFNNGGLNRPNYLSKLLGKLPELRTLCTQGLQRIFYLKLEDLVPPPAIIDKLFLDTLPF

Test [3] concerns the target Transcriptional activator Myb (Homo sapiens) (UniProt P10242). Description: ATG_Myb_CIS: Attagene CIS-FACTORIAL HepG2 Assay for human Myeloblastosis (Myb) Proto-Oncogene Transcription Factor (AID 2282986). The note with it: HepG2 Attagene CIS-FACTORIAL Myb reporter transcription; actives raise or lower the signal. In a few lines:
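HepG2 cells were transiently transfected with cis-regulated multiple reporter transcription units reflecting endogenous Myb activity, then exposed to compound for 24 hours. Reporter mRNA was measured by RT-PCR with capillary electrophoresis; bidirectional fitting versus DMSO baseline.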

The target in test [4] is Nuclear respiratory factor 1 (Homo sapiens) (UniProt Q16656). The test is described as follows: ATG_NRF1_CIS: Attagene CIS-FACTORIAL HepG2 Assay for human Nuclear Respiratory Factor 1 (NRF1) Orphan Gene (AID 2282987). The note with it: HepG2 NRF1 cis-element reporter, Attagene multiplex; actives raise or lower the signal. The essentials: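 HepG2 cells transiently transfected with multiple reporter transcription units under cis-regulatory promoter control, so endogenous transcription-factor activity is read. After 24 h compound exposure, reporter mRNA quantified by RT-PCR, fluorescent labelling, HpaI digestion and capillary electrophoresis; bidirectional fitting versus DMSO.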
Sequence of Nuclear respiratory factor 1 (Homo sapiens) (Q16656 whole entry, looked up): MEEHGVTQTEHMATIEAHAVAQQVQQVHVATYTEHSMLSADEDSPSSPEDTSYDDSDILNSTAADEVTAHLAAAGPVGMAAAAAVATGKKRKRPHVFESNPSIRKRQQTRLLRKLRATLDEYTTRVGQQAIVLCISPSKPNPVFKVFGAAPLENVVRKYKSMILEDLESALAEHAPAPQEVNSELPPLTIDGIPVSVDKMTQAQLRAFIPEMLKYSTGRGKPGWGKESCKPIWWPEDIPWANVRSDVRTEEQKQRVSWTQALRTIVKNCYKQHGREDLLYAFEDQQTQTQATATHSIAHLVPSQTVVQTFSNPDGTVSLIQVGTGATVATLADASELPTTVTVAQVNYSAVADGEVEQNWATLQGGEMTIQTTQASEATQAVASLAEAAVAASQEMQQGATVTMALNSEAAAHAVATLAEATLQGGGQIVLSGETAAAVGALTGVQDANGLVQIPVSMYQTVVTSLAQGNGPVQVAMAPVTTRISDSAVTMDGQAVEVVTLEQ

Test [5] is described as follows: ATG_NFI_CIS: Attagene CIS-FACTORIAL HepG2 Assay for human Nuclear Factor I (NFI) (AID 2282989). The note with it: HepG2 cis-regulatory reporter, NFI response element transcription; actives raise or lower the signal. In a few lines:
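After transient transfection of HepG2 with cis-promoter reporter constructs and 24 h dosing, RNA is reverse-transcribed, amplified, 6-FAM end-labelled and HpaI-digested before capillary analysis. Bidirectional curve fitting against DMSO.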

Test [6] deals with Myc proto-oncogene protein (Homo sapiens) (UniProt P01106). The test is described as follows: ATG_Myc_CIS: Attagene CIS-FACTORIAL HepG2 Assay for human Myelocytomatosis (Myc) Proto-Oncogene Transcription Factor (AID 2282990). The note with it: HepG2, Attagene cis-reporter transcription factor activity; actives raise or lower the signal. In a few lines: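 HepG2 cells transiently transfected with multiple cis-promoter-driven reporter transcription units, so endogenous TF activity is read. After 24 h compound exposure, reporter mRNA was quantified by RT-PCR, 6-FAM labelling, HpaI digestion and capillary electrophoresis; bidirectional fit versus DMSO.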
Sequence of Myc proto-oncogene protein (Homo sapiens) (P01106 whole entry, looked up): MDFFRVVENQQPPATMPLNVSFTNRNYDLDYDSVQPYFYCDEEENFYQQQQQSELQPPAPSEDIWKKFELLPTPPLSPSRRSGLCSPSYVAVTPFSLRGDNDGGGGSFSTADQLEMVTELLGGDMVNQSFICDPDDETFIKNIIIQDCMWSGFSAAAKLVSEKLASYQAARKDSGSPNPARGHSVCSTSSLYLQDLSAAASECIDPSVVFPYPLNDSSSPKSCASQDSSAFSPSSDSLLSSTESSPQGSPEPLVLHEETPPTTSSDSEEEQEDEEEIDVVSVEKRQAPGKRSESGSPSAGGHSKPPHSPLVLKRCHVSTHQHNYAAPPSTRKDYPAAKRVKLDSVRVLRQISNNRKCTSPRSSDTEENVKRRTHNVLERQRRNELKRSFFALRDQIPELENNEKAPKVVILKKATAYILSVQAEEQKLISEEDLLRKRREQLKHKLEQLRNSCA

Test [7] can be described thus: ATG_NRF2_ARE_CIS: Attagene CIS-FACTORIAL HepG2 Assay for human Nuclear Factor Erythroid 2 Related Factor 2 (NFR2) response to Antioxidant Response Elements (ARE) (AID 2282992). The note with it: HepG2 Attagene ARE/NRF2 reporter, transcription factor activity; actives raise or lower the signal. The essentials: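 Readout: reporter mRNA quantified by RT-PCR plus FAM-labelled primer extension, HpaI digestion and capillary electrophoresis, 24 h after dosing transfected HepG2 cells. Gain or loss of signal is fitted bidirectionally against DMSO baseline.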

The nature of test [8]: ATG_Oct_MLP_CIS: Attagene CIS-FACTORIAL HepG2 Assay for human Octamer-Binding Transcription Factor (Oct) (AID 2282993). The note with it: HepG2 Attagene cis-factorial Oct reporter, mRNA; actives raise or lower the signal. In a few lines:
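Cells of the HepG2 line express promoter-controlled reporter sequences whose mRNA levels, after 24 h treatment, are measured by RT-PCR and capillary electrophoresis. Increases and decreases are scored relative to DMSO.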

In test [9] the target is Cellular tumor antigen p53 (Homo sapiens) (UniProt P04637). The test is described as follows: ATG_p53_CIS: Attagene CIS-FACTORIAL HepG2 Assay for human p53 Transcription Factor (AID 2282994). The note with it: HepG2 p53 cis-element reporter, Attagene mRNA; actives raise or lower the signal. The essentials:
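Read-out: reporter mRNA by RT-PCR plus capillary electrophoresis with fluorescence detection. Human HepG2 liver cells carried transfected multi-reporter cis-element constructs, dosed 24 h. Gain or loss of signal fitted bidirectionally against DMSO control.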

For test [10], the target named is Oxysterols receptor LXR-alpha (Homo sapiens) (UniProt Q13133). Description: ATG_LXRa_TRANS: Attagene TRANS-FACTORIAL HepG2 Assay for human Liver X Receptor alpha (LXRa) (AID 2282980; active = hit-call score of the fitted dose curve at least 0.9, where 1 is the maximum). The note with it: HepG2 Attagene TRANS reporter, LXRa transactivation. In a few lines:
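HepG2 cells transiently transfected with GAL4-UAS reporter units for chimeric NR-Gal4 proteins, exposed to chemicals for 24 h. Reporter mRNA quantified by RT-PCR and capillary electrophoresis; gain of signal fitted relative to DMSO.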

Test [11] in a line: ATG_NF_kB_CIS: Attagene CIS-FACTORIAL HepG2 Assay for human Nuclear Factor Kappa B (NF-kB) (AID 2282991). The note with it: HepG2 Attagene cis-factorial NF-kB reporter mRNA; actives raise or lower the signal. The essentials:
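HepG2 cells transiently transfected with multiplexed cis-element reporter units measuring endogenous transcription factor activity; reporter mRNA read 24 h after dosing by RT-PCR, fluorescent labelling, HpaI digestion and capillary electrophoresis. Bidirectional fit against DMSO baseline.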

A short description of test [12]: ATG_M_06_TRANS: Attagene TRANS-FACTORIAL HepG2 Assay for M06 Transcription Factor (Internal Marker) (AID 2282983; active = hit-call score of the fitted dose curve at least 0.9, where 1 is the maximum;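 note: reporter transcript level by RT-PCR then capillary electrophoresis fluorescence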). The note with it: HepG2 Attagene TRANS M06 internal marker reporter. In a few lines: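 mRNA levels of a reporter transcript, quantified as FAM fluorescence on capillary electrophoresis, served as readout. HepG2 cells expressing exogenous GAL4-chimera reporter constructs were exposed for 24 h. Gain of signal over DMSO was evaluated.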

A short description of test [13]: ATG_M_32_TRANS: Attagene TRANS-FACTORIAL HepG2 Assay for M32 Transcription Factor (Internal Marker) (AID 2282984; active = hit-call score of the fitted dose curve at least 0.9, where 1 is the maximum;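 note: transcript level of a background control reporter unit measured by RT-PCR and capillary electrophoresis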). The note with it: HepG2 Attagene TRANS M32 internal marker reporter. In a few lines: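 Fluorescence-detected mRNA induction, HepG2 liver cells, 24 h after dosing. Multiple GAL4-UAS reporter units introduced by transient transfection; background-control endpoint analysed for gain of signal against DMSO.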

A short description of test [14]: BSK_3C_TissueFactor: BioMAP Diversity Plus: 3C Assay for Tissue Factor Biomarker Activity (AID 2282997). The note with it: BioMAP 3C HUVEC, tissue factor biomarker readout; actives raise or lower the signal. In a few lines:
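Tissue Factor measured by ELISA, 24 h after treatment of primary HUVEC in the BioMAP 3C setting.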

Test [15] is described as follows: BSK_3C_uPAR: BioMAP Diversity Plus: 3C Assay for Urokinase-type plasminogen activator receptor (uPAR) Biomarker Activity (AID 2282998). The note with it: BioMAP 3C HUVEC, uPAR biomarker ELISA; actives raise or lower the signal. In a few lines:
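Endothelial primary cells of human umbilical vein origin received test chemical; 24 h later uPAR was assayed by ELISA. Fitting was bidirectional, DMSO as negative control.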
For orientation: In an ELISA, binding on a coated surface is turned into a signal by an enzyme label.

The nature of test [16]: BSK_3C_VCAM1: BioMAP Diversity Plus: 3C Assay for Vascular cell adhesion molecule 1 (VCAM1) Biomarker Activity (AID 2282999). The note with it: BioMAP 3C HUVEC, VCAM1 ELISA, cytokine-stimulated; actives raise or lower the signal. In a few lines: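 Vascular primary endothelium (human umbilical vein) was exposed to chemicals and assayed 24 h later. VCAM-1 levels came from ELISA, with DMSO serving as baseline for bidirectional fitting.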

The target of test [17] is Hepatocyte nuclear factor 4-alpha (Homo sapiens) (UniProt P41235). Description: ATG_HNF4a_TRANS: Attagene TRANS-FACTORIAL HepG2 Assay for human Hepatocyte Nuclear Factor 4 alpha (HNF4a) (AID 2282982; active = hit-call score of the fitted dose curve at least 0.9, where 1 is the maximum). The note with it: HepG2 HNF4a transactivation reporter, mRNA readout. The essentials: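 Using HepG2 liver cells transfected with GAL4-UAS reporter units, chemical-induced mRNA increases were assessed after 24 hours. Fluorescent RT-PCR fragments were separated by capillary electrophoresis and compared with DMSO negative controls.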
Sequence of Hepatocyte nuclear factor 4-alpha (Homo sapiens) (P41235 whole entry, looked up, the tested form may be a part): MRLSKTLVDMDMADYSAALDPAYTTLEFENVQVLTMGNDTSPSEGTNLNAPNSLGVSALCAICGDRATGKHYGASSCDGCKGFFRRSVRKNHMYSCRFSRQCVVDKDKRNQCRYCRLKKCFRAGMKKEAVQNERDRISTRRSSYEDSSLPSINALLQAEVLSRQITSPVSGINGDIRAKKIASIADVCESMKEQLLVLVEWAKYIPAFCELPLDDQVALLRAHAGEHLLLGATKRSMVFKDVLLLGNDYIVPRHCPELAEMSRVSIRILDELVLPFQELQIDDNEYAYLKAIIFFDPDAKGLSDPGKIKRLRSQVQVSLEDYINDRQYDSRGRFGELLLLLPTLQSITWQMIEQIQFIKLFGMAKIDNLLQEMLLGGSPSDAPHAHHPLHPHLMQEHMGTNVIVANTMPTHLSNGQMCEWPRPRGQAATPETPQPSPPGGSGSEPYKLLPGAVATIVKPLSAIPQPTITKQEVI

Sequence of Cellular tumor antigen p53 (Homo sapiens) (P04637 whole entry, looked up): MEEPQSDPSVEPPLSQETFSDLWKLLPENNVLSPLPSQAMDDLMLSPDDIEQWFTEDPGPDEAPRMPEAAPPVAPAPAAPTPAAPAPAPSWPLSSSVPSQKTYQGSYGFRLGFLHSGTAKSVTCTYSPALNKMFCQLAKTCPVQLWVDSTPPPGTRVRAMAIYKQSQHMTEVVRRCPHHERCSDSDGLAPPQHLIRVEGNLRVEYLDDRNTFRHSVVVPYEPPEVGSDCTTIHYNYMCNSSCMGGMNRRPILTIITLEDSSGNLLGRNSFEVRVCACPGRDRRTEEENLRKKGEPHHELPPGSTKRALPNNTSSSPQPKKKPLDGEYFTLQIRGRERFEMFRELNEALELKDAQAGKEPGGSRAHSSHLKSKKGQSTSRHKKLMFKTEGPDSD
Sequence of Oxysterols receptor LXR-beta (Homo sapiens) (P55055 whole entry, looked up, the tested form may be a part): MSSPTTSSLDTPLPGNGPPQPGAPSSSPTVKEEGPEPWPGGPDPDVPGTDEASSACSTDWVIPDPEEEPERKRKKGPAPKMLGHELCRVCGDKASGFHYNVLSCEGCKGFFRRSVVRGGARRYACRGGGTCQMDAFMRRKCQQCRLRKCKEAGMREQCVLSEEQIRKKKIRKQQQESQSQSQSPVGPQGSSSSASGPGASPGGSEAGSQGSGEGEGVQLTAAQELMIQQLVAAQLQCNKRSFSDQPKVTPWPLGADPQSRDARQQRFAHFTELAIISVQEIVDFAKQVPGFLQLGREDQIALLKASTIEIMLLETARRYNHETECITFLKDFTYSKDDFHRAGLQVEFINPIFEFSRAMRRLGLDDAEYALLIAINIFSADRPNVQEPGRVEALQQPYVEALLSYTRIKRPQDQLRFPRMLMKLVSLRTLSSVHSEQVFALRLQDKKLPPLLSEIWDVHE
Sequence of Transcriptional activator Myb (Homo sapiens) (P10242 whole entry, looked up): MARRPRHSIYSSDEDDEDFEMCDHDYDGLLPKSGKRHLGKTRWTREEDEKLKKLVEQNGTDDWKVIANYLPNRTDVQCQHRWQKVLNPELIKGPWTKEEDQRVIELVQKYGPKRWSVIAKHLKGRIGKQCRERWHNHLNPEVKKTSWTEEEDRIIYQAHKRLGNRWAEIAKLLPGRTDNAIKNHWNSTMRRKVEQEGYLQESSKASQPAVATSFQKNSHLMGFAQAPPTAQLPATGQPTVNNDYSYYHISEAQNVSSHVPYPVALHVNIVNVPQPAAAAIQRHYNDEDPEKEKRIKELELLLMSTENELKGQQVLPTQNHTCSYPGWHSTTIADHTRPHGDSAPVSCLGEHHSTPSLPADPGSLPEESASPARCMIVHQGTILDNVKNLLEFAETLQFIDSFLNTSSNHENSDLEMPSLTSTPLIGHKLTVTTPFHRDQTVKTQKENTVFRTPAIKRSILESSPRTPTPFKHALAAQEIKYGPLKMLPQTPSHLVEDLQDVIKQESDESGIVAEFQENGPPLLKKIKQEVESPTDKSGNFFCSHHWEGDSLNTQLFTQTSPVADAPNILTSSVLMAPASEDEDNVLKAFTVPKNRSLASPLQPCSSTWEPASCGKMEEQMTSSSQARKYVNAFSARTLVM
Sequence of Oxysterols receptor LXR-alpha (Homo sapiens) (Q13133 whole entry, looked up, the tested form may be a part): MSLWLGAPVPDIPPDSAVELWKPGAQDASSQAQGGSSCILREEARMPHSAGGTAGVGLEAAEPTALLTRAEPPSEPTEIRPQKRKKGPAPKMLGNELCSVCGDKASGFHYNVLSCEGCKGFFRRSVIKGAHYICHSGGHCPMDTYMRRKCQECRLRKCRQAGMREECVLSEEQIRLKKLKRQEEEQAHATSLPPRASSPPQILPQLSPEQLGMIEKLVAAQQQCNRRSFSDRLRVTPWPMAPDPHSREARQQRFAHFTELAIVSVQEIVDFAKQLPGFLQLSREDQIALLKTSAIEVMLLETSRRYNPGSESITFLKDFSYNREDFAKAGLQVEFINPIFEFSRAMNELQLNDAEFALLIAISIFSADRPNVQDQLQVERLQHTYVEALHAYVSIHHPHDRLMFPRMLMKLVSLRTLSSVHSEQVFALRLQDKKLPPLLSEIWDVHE

On to `CC1=CCC(C(C)C)=CC1`, for which the outcome in [1], in [2], in test [3], in test [4], in test [5] and in test [6] was inactive. In addition, the compound was classed as inactive in test [7], in [8] and in [9].
In the case of `FC(F)(F)c1ccc(Cl)c(Cl)c1`, the result in test [10], in test [3], in test [4], in test [6], in test [11] and in test [7] was inactive. In addition, the result in [8] was inactive.
As for `CCOC(=O)CCCCCCCCC(=O)OCC`, the result in [1], in test [12], in [13], in test [2], in [3] and in [4] was inactive. Besides, the compound was called inactive in test [5], in test [11], in [8], in test [9], in [14] and in test [15]. Besides, in [16], the outcome was inactive.
Take `COc1ccccc1NC(=O)CC(C)=O`: the compound was classed as inactive in test [1], in test [17], in [13], in [2], in test [3] and in [4]. Moreover, the outcome in [5], in test [6], in test [11], in [7], in test [8] and in [9] was inactive. The outcome in [14], in [15] and in test [16] was inactive.
Consider `CC(=O)c1cccnc1`, for which the call in test [1], in [13], in [3], in test [4], in test [5] and in test [6] was inactive. The result in test [11], in test [7], in test [8] and in test [9] was inactive.
Consider `C=C(C)CCCC(C)CCO` (stereo not drawn), for which the call in test [1], in test [12], in test [2], in test [3], in test [4] and in test [5] was inactive. In addition, the outcome in [6], in test [11], in [8] and in test [9] was inactive.
What is called AC50 is the midpoint of the concentration-response curve, whichever way the signal moves. Turning to `CCCCC/C=C\C=C\C(=O)OCC`, the call in test [17], in test [12], in [6], in [7] and in test [8] was inactive. Moreover, the AC50 in [3] was 103 µM (active); in [4], 50.4 µM (active); in test [5], 40 µM (active); in [9], 156 µM (active).
For the compound `COC(=O)c1ccc(C(=O)OC)cc1`, the call in test [17], in test [12], in [13], in [2], in test [3] and in test [4] was inactive. For the same compound, the compound was classed as inactive in test [5], in test [11], in test [7], in test [9], in [14] and in test [15]. Moreover, the result in test [16] was inactive.
As to `CC1(C)CC(N)CC(C)(CN)C1` (stereo not drawn), the call in test [1], in test [17], in test [12], in test [13], in [2] and in test [3] was inactive. For the same compound, the outcome in test [4], in [5], in test [6], in [11], in [7] and in [8] was inactive.
